Measurements: PMC11062922 (Nature Chemical Biology, 2023)
Where two headings read alike, the source gives them in different places.

Columns and labels:
Design in all cases: species or system human, MV4-11 + K-562 + COLO205 + SK-N-BE2 + OVCAR-8
CDK5 = details: read-out: apparent Kd, compound concentrations: 100 nM and 1000 nM (sheet 'Samples'), n = 1
JAK1 = details: read-out: apparent Kd, compound concentrations: 100 nM and 1000 nM (sheet 'Samples'), n = 1
CDC7 = details: read-out: apparent Kd, n = 1
PRKCB = details: read-out: apparent Kd; compound concentrations:100 nM and 1000 nM (sheet 'Samples'); n = 1
NQO2 = details: read-out: apparent Kd, compound concentrations: 100 nM and 1000 nM (sheet 'Samples'), n = 1
ATR = details: read-out: apparent Kd; compound concentrations: 100 nM and 1000 nM (sheet 'Samples'), CATDS: 4.3166992032332097E-2; n = 1
PIK3CA = details: read-out: apparent Kd, compound concentrations: 100 nM and 1000 nM (sheet 'Samples'), n = 1
CDK6 = details: read-out: apparent Kd; compound concentrations:100 nM and 1000 nM (sheet 'Samples'); n = 1
MAP2K1 = details: read-out: apparent Kd; compound concentrations:100 nM and 1000 nM (sheet 'Samples'); n = 1
STK26 = details: read-out: apparent Kd, n = 1
IRAK4 = details: read-out: apparent Kd; compound concentrations:100 nM and 1000 nM (sheet 'Samples'); n = 1
DJA1 = test system: T1, DJA1; details: read-out: apparent Kd; compound concentrations: 100 nM and 1000 nM (sheet 'Samples'), CATDS: 4.7532524958751397E-2; n = 1
T1 construct: gene DNAJA1

JAK2 = details: read-out: apparent Kd; compound concentrations: 100 nM and 1000 nM (sheet 'Samples'), CATDS: 1.8350594186084E-2; n = 1
[1] = compound concentrations:100 nM and 1000 nM (sheet 'Samples')

SMILES: COc1cc[nH]c1/C=C1\C(=O)Nc2ccc([N+](=O)[O-])c(N3CC[C@@H](O)C3)c21 [RO0504985-000]
- potency estimated from few doses (CDK5; CATDS: 3.2036617578660199E-2): 1470 nM
- potency estimated from few doses (JAK1; CATDS: 3.4351644402230902E-2): 1130 nM

SMILES: CCn1c(-c2nonc2N)nc2cncc(Br)c21 [SB-738004]
- potency estimated from few doses (CDC7; [1]): 655 nM
- potency estimated from few doses (PRKCB): 1350 nM

SMILES: O=C1N=C(NCc2ccccc2Br)S/C1=C\c1ccc2ncccc2c1 [RO4506918-000]
- potency estimated from few doses (NQO2; CATDS: 7.7702899171443504E-2): 1480 nM

SMILES: CCC(CC)(CC)n1cnc2c(N)ncnc21 [SKF-97620]
- potency estimated from few doses (ATR): 432 nM
- potency estimated from few doses (PIK3CA; CATDS: 0.13947400940733601): 53.9 nM

SMILES: Nc1nc(-c2ccc3c(N)n[nH]c3c2)cc(N2CCCC(NC(=O)c3ccccc3)C2)n1 (stereo not shown) [GSK2286775B]
- potency estimated from few doses (CDK6): 1510 nM
- potency estimated from few doses (MAP2K1): 1830 nM

SMILES: NS(=O)(=O)c1ccc(N/N=C2\C(=O)Nc3ccc4ncccc4c32)cc1 [GW305178X]
- potency estimated from few doses (CDK5; CATDS: 5.4245718700327898E-2): 776 nM
- potency estimated from few doses (STK26; compound concentrations: 100 nM and 1000 nM (sheet 'Samples'), CATDS: 3.9228488204277198E-2): 2190 nM

SMILES: Cl.Nc1nc(-c2ccc3c(c2)C(=Cc2cc(Br)c(O)c(Br)c2)C(=O)N3)cs1 [GW407323A]
- potency estimated from few doses (CDC7; compound concentrations: 100 nM and 1000 nM (sheet 'Samples'), CATDS: 3.34335879912959E-2): 903 nM
- potency estimated from few doses (CDK5; CATDS: 3.2075067944878903E-2): 1060 nM
- potency estimated from few doses (NQO2; CATDS: 3.5438928095243502E-2): 734 nM

SMILES: Cn1cc(C2=C(c3c(S(C)=O)n(C)c4ccccc34)C(=O)NC2=O)c2ccccc21 (stereo not shown) [RO0317379-000]
- potency estimated from few doses (NQO2; CATDS: 0.10247036288978301): 1820 nM

SMILES: O=C(Nc1n[nH]c2nc(-c3ccccc3O)ccc12)C1CC1 [SB-711880]
- potency estimated from few doses (IRAK4): 958 nM

SMILES: Nc1nccc(-c2ccc3c(N)n[nH]c3c2)n1 [GSK1034945A]
- potency estimated from few doses (CDC7; [1]): 1420 nM
- potency estimated from few doses (CDK6): 2150 nM

SMILES: COc1ccc(Nc2nccc(NCCNC(=O)Nc3cc(C)ccc3C)n2)cc1 [GSK1379899A]
- potency estimated from few doses (DJA1): 1320 nM
- potency estimated from few doses (PIK3CA; CATDS: 0.114925337657843): 250 nM

SMILES: Cl.Cl.NCC(NC(=O)c1cc(-c2ccnc3[nH]ccc23)cs1)c1ccccc1.NCC(NC(=O)c1cc(-c2ccnc3[nH]ccc23)cs1)c1ccccc1 (stereo not shown) [GSK1229959A]
- potency estimated from few doses (JAK2): 1230 nM

SMILES: CCn1c(-c2nonc2N)nc2cncc(C(=O)N3CC[C@H](N)C3)c21.Cl [SB-772077-B]
- potency estimated from few doses (PRKCB): 752 nM

SMILES: Cn1cc(C=C2C(=O)Nc3cccnc32)c2ccccc21 [GW441756X]
- potency estimated from few doses (JAK1; CATDS: 0.22655128290916701): 1250 nM

SMILES: COc1cc[nH]c1/C=C1\C(=O)Nc2ccc(F)c(I)c21 [RO0281567-000]
- potency estimated from few doses (NQO2; CATDS: 0.103820399985183): 1830 nM

SMILES: Nc1nc(-c2ccc3c(N)n[nH]c3c2)cc(N2CCCCC2)n1 [GSK2228768A]
- potency estimated from few doses (STK26; [1]): 1330 nM
